In PubChem BioAssay (Tox21):
Values joined by “and” are separate entries in the source; they are usually repeats but may differ in a detail not shown here. Equal values may be shown once. Results filed as inconclusive are left out. Some structures have more than one record in an assay (separate samples or runs), and their calls can disagree. Active and inactive are the calls of the source. Unless noted, calls follow the shape of the dose curve; as a rule, active = well fitted curve in the direction sought with a large enough effect in the repeat runs; inconclusive = weak or mixed curves; inactive = no such curve, though single readings can be large; an effect the other way counts as inactive or inconclusive.

Tests used:
[1] = qHTS assay to identify small molecule agonists of the RXR signaling pathway - cell viability counter screen (AID 1159529); also: nearly all actives have a fitted effect of over 50% in size; also: potency is read from the fitted curve at half-maximal effect;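 as to activity change, negative = cytotoxicity: HEK 293T cells carrying an RXR-alpha UAS beta-lactamase reporter; series mostly up to about 77 µM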
Method in brief: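 Tox21 10K compounds were tested for cytotoxicity against GeneBLAzer RXR-alpha HEK 293T cells grown in 2% charcoal-stripped FBS. Exposure lasted 16 hr at 37 C, 5% CO2; viability read by CellTiter-Glo luminescence.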

[2] = qHTS assay to identify small molecule antagonists of the retinoid acid receptor (RAR) signaling pathway - cell viability counter screen (AID 1159551); also: nearly all actives have a fitted effect of over 35% in size
Method in brief: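 Retinol-stimulated (1 uM final) C3RL4 cells, compound 6 h, 37 C; readout CellTiter-Glo luminescence (ATP) after 30 min RT incubation.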

[3] = molecular target: Nuclear receptor subfamily 1 group I member 3 (Homo sapiens) (UniProt Q14994); test: qHTS assay to identify small molecule agonists of the constitutive androstane receptor (CAR) signaling pathway (AID 1224839);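 also: HepG2 cells stably carrying human CAR and a CYP2B6 luciferase reporter; series mostly up to about 92 µM; nearly all actives have a fitted effect of over 15% in size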
Sequence of Nuclear receptor subfamily 1 group I member 3 (Homo sapiens) (Q14994 whole entry, looked up): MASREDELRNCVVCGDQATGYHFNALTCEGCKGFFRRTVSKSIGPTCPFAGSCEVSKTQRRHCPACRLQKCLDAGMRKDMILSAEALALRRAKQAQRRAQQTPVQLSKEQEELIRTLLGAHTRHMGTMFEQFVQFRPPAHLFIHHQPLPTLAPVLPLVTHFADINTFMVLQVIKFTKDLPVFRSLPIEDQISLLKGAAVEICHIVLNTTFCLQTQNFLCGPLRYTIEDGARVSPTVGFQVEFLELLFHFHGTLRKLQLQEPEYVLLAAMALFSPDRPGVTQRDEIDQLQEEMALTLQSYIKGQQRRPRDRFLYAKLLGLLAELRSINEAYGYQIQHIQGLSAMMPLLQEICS
Method in brief: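 Stable hCAR/CYP2B6-2.2kb HepG2 line in DMEM with 10% FBS; compounds (15 concentrations) and 0.75 uM PK11195 final, 24 h at 37 C/5% CO2, then ONE-Glo luminescence after 30 min.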

[4] = qHTS assay to identify small molecule agonists of H2AX - cell viability counter screen (AID 1224847; calls by dose curve; also: nearly all actives have a fitted effect of over 30% in size; also: potency is read from the fitted curve at half-maximal effect; as to activity change, negative = cytotoxicity: top concentration of the series differs between compounds)
Method in brief: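 Viability of CHO-K1 (wild type) cells after 3 hr compound exposure was measured by CellTiter-Glo luminescence.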

[5] = qHTS RealTime-Glo MT Cell Viability Assay in HEK293 cells - 16 hour (AID 1224872); also: nearly all actives have a fitted effect of over 50% in size; also: potency is read from the fitted curve at half-maximal effect; as to activity change, negative = cytotoxicity: top concentration of the series differs between compounds
Method in brief: (§1)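 HEK293 cells were seeded at 600 cells/well together with NanoLuc luciferase and cell-permeant prosubstrate, preincubated 5 h at 37 C/5% CO2, then given compound in DMSO by pintool. Luminescence from viable-cell prosubstrate reduction was read repeatedly over 40 h.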

[6] = qHTS RealTime-Glo MT Cell Viability Assay in HepG2 cells - 8 hour (AID 1224873); also: nearly all actives have a fitted effect of over 55% in size
Method in brief: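 Real-time viability: cells seeded at 600 per well together with NanoLuc and cell-permeant prosubstrate, compounds added after 5 h incubation. Luminescence tracked at 0, 8, 16, 24, 32 and 40 h of exposure.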

[7] = A CellTox Green Cytotoxicity Assay to monitor cytotoxicity in HEK293 cells - 32 hour (AID 1224881); also: nearly all actives have a fitted effect of over 40% in size; also: potency is read from the fitted curve at half-maximal effect
Method in brief: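 Fluorescence intensity, read at 0, 8, 16, 24, 32 and 40 h of compound treatment, reflected dye binding to DNA of dead HEK293 cells; compounds (23 nL, DMSO) were added 5 h after plating cells with reagent.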

[8] = qHTS RealTime-Glo MT Cell Viability Assay in HEK293 cells - 24 hour (AID 1224886); also: nearly all actives have a fitted effect of over 50% in size; also: potency is read from the fitted curve at half-maximal effect; as to activity change, negative = cytotoxicity: top concentration of the series differs between compounds
Method in brief: as §1

[9] = qHTS assay to identify small molecule agonists of the androgen receptor (AR) signaling pathway in the presence of an antagonist - cell viability counter screen (AID 1259379); also: nearly all actives have a fitted effect of over 25% in size; also: potency is read from the fitted curve at half-maximal effect;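 as to activity change, negative = cytotoxicity: MDA-kb2 human breast cancer cells carrying an MMTV luciferase reporter; series mostly up to about 92 µM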
Method in brief: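 Seed MDA-kb2 at 3,000 cells/well; incubate 5 hr, 37C, 0% CO2. Add nilutamide to 3.0uM final, then pin compounds at 15 concentrations. Incubate 16 hr. Add CellTiter-Fluor at 15 hr, read fluorescence after 1 hr.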

[10] = qHTS assay to identify small molecule agonists of the estrogen receptor beta (ER-beta) signaling pathway - cell viability counter screen (AID 1259380); also: nearly all actives have a fitted effect of over 30% in size; also: potency is read from the fitted curve at half-maximal effect
Method in brief: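 CellTiter-Glo read, 30 min RT, same wells as bla assay; cells ER-beta-UAS-bla HEK293T; 16 hr compound, 37C; medium 2% charcoal-stripped FBS.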

[11] = qHTS assay to identify small molecule antagonists of the estrogen receptor beta (ER-beta) signaling pathway - cell viability counter screen (AID 1259382); also: nearly all actives have a fitted effect of over 55% in size; also: potency is read from the fitted curve at half-maximal effect;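 as to activity change, negative = cytotoxicity: HEK293T cells carrying ER-beta-UAS-bla reporter stimulated with estradiol; series mostly up to about 92 µM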
Method in brief: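 In this multiplexed counter screen, cells were seeded at 2,000 per well in medium with 2% charcoal-stripped FBS and incubated 6 hr before compound and 1nM final E2 were added. Sixteen hours later, ATP-based luminescence reported viability.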

[12] = molecular target: Progesterone receptor (Homo sapiens) (UniProt P06401); test: qHTS assay to identify small molecule agonists of the progesterone receptor (PR) signaling pathway (AID 1346784; calls by dose curve; also: nearly all actives have a fitted effect of over 30% in size)
Sequence of Progesterone receptor (Homo sapiens) (P06401 whole entry, looked up): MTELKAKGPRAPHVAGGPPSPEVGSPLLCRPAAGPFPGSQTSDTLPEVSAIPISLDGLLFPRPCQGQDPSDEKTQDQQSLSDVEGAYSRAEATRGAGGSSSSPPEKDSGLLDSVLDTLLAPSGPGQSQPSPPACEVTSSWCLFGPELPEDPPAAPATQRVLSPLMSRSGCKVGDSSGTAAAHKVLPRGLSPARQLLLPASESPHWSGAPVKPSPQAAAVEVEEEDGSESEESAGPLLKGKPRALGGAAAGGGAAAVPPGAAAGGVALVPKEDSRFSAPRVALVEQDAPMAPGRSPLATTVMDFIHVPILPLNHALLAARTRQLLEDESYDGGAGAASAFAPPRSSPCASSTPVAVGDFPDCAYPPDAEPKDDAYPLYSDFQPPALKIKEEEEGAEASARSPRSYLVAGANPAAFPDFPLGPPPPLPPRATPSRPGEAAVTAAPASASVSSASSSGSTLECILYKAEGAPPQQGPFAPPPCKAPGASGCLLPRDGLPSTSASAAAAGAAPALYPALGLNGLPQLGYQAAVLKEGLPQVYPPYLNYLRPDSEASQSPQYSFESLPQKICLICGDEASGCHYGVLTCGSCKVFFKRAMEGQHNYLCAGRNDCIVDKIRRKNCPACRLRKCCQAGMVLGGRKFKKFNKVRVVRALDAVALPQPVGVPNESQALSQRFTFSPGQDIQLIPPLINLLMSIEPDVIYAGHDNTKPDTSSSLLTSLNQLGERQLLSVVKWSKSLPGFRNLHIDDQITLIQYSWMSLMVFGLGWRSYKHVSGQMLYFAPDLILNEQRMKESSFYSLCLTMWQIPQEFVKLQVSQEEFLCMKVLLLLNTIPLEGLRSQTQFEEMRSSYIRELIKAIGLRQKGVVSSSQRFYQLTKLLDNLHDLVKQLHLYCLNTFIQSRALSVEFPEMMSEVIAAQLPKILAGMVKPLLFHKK
Method in brief: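 The screen uses PR-UAS-bla HEK 293T cells in charcoal-stripped serum (2%). Compounds are applied for 16 hr at 37C after a 6 hr pre-incubation, and reporter activity is detected with a FRET beta-lactamase substrate after 2 hr at room temperature.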

[13] = qHTS assay to identify small molecule antagonists of the progesterone receptor (PR) signaling pathway - cell viability counter screen (AID 1346798); also: nearly all actives have a fitted effect of over 50% in size; also: potency is read from the fitted curve at half-maximal effect; as to activity change, negative = cytotoxicity: series mostly up to about 92 µM
Method in brief: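 Viability was determined by ATP-based luminescence (CellTiter-Glo) in PR-UAS-bla HEK293T cells cultured in 2% charcoal-stripped serum and incubated 16 hr with compounds under R5020 stimulation.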

[14] = molecular target: Thyrotropin-releasing hormone receptor (Homo sapiens) (UniProt P34981); test: qHTS assay to identify small molecule agonists of the thyrotropin-releasing hormone receptor (TRHR) signaling pathway (AID 1346891; calls by dose curve;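 also: HEK293 cells expressing TRHR with calcium dye readout; series mostly up to about 58 µM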)
Sequence of Thyrotropin-releasing hormone receptor (Homo sapiens) (P34981 whole entry, looked up): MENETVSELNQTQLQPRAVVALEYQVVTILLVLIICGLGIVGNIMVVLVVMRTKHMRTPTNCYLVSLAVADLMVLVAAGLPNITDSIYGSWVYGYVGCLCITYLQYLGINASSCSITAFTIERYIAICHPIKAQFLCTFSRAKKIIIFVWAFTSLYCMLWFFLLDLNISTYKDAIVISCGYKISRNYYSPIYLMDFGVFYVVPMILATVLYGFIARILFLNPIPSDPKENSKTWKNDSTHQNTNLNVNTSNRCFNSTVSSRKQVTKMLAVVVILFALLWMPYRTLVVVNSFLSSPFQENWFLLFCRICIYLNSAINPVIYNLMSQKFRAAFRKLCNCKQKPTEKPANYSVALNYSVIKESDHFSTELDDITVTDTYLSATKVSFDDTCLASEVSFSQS
Method in brief: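 Kinetic fluorescence (3 min, 1 s intervals) reported intracellular calcium after compound transfer onto TRHR-Hek293 cells pre-loaded with dye for 2 h at 37 °C.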

[15] = Human pregnane X receptor (PXR) small molecule agonists, qHTS cell viability counter screen (AID 1346977); also: nearly all actives have a fitted effect of over 50% in size; also: potency is read from the fitted curve at half-maximal effect
Method in brief: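 HepG2 cells stably carrying the PXR-Luc reporter are cultured with 5% charcoal-stripped FBS and treated with compounds for 24hr. CellTiter-Fluor is added at 23hr and fluorescence is read after 1hr.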

[16] = Caspase-3/7 induction in CHO-K1 cells by small molecules, qHTS cell viability counter screen (AID 1346979); also: nearly all actives have a fitted effect of over 35% in size; also: potency is read from the fitted curve at half-maximal effect
Method in brief: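 Seeding: 1,500 CHO-K1 cells/well. Rest: 5hr, 37C. Treatment: compounds in DMSO, 16hr. Read: CellTiter-Fluor, 1hr, fluorescence.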

[17] = Caspase-3/7 induction in HepG2 cells by small molecules, qHTS cell viability counter screen (AID 1346981); also: series mostly up to about 92 µM; nearly all actives have a fitted effect of over 30% in size
Method in brief: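 Viability determined by CellTiter-Fluor fluorescence in HepG2 wells also used for the luminescent Caspase-Glo 3/7 read. Compounds were present for 16 hr at 37 C, 5% CO2 before reagent addition.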

[18] = molecular target: Cytochrome P450 2D6 (Homo sapiens) (UniProt P10635); test: Cytochrome P450 Family 2 Subfamily D Member 6 (CYP2D6) small molecule antagonists: luciferase reporter qHTS assay (AID 1671196); also: nearly all actives have a fitted effect of over 50% in size; also: potency is read from the fitted curve at half-maximal effect; as to activity change, negative = inhibition: series mostly up to about 120 µM
Sequence of Cytochrome P450 2D6 (Homo sapiens) (P10635 whole entry, looked up): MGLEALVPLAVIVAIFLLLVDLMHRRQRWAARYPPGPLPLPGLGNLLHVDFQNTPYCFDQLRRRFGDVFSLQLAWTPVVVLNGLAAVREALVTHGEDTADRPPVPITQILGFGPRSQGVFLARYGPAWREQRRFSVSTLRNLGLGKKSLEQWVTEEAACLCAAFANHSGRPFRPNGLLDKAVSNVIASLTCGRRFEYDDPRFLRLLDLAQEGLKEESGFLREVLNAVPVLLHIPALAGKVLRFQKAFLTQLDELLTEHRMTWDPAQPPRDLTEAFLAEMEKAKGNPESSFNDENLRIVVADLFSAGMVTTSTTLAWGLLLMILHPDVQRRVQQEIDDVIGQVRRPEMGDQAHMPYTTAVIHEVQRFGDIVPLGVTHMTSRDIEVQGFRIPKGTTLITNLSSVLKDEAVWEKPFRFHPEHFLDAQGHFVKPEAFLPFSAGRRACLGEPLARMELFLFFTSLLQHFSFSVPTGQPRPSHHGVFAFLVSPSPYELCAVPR
Method in brief: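 Each well received CYP2D6 with its proluciferin substrate and chemical, sat 10 min, then got NADPH regeneration solution for 1 h at room temperature. Luminescence in RLU served as the activity measure.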

[19] = molecular target: Cytochrome P450 3A4 (Homo sapiens) (UniProt P08684); test: Cytochrome P450 Family 3 Subfamily A Member 4 (CYP3A4) small molecule antagonists: luciferase reporter qHTS assay (AID 1671201)
Sequence of Cytochrome P450 3A4 (Homo sapiens) (P08684 whole entry, looked up): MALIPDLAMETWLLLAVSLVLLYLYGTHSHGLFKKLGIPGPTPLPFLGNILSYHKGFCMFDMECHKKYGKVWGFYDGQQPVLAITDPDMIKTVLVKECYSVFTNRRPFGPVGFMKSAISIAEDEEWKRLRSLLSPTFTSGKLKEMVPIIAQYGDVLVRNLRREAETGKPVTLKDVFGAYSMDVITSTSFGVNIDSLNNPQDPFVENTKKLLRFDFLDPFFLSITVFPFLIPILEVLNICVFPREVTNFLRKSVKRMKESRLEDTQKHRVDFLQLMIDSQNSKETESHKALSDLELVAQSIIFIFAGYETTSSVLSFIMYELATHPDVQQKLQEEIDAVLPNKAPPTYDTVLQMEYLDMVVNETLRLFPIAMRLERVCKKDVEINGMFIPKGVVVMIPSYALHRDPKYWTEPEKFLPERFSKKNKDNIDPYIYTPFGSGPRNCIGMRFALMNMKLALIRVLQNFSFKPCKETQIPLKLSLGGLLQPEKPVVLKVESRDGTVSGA
Method in brief: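 Enzyme and proluciferin substrate are mixed with test chemicals for 10 min, then NADPH regeneration system drives turnover for 1 h at room temperature. A detection reagent halts the reaction; luminescence after 20 min gives relative activity.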

[20] = qHTS assay to identify small molecule agonists of the hypoxia (HIF-1) signaling pathway - cell viability counter screen (AID 1224844; calls by dose curve; also: nearly all actives have a fitted effect of over 50% in size; also: potency is read from the fitted curve at half-maximal effect)
Method in brief: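 Cells (HRE-bla ME-180, 2,000 per well) sat 5 hrs at 37C, got compound for 17 hrs, were read for CCF4-AM FRET, and were finally lysed with CellTiter-Glo for a 30 min room-temperature luminescence read.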
% is scaled to controls: 0 for no effect and ±100 for the full control effect.

CN1CSC(=S)N(C)C1
inactive: Potency [2] | Potency [3] | Potency [6] | outcome [12] | outcome [14] | Potency [17] | Potency [18] | Potency [19]
active: Potency [1] 10.9 µM and 8.69 µM | Potency [4] 56.4 µM | Potency [5] 15.4 µM | Potency [7] 6.13 µM and 9.75 µM | Potency [8] 17.3 µM and 24.5 µM | Potency [10] 4.31 µM and 9.66 µM | Potency [11] 9.64 µM and 8.61 µM | Potency [13] 27.2 µM and 21.6 µM | Potency [15] 5.01 µM and 21.6 µM | Potency [16] 1.36 µM and 7.67 µM
27.2 µM (active) and inactive: Potency [9]

Cc1ccc2nc3sc(=O)sc3nc2c1
active: Potency [20] 7.37 µM | Potency [16] 5.8 µM
inactive: activity change, negative = cytotoxicity [1] -5.08% [at 15.8 µM] | activity change, negative = cytotoxicity [2] 1.22% [at 19 µM] | activation [3] 7.43% [at 19 µM] | activity change, negative = cytotoxicity [4] 0.633% [at 31.6 µM] | activity change, negative = cytotoxicity [5] 3.61% [at 15.8 µM] | viability change, negative = cytotoxic [6] 3.11% [at 15.8 µM] | cytotoxicity increase [7] -11.5% [at 15.8 µM] | activity change, negative = cytotoxicity [8] 3.52% [at 15.8 µM] | activity change, negative = cytotoxicity [9] -12.9% [at 19 µM] | activity change, negative = cytotoxicity [11] -3.52% [at 19 µM] | activation [12] 0.875% [at 19 µM] | activity change, negative = cytotoxicity [13] -19.3% [at 18.9 µM] | activation [14] -0.107% [at 11.8 µM] | activity change, negative = cytotoxicity [15] -12.4% [at 19 µM] | activity change, negative = cytotoxicity [17] -0.0724% [at 19 µM] | activity change, negative = inhibition [18] 1.42% [at 23.6 µM] | activity change, negative = inhibition [19] 0.418% [at 23.6 µM]

COc1cc(OC)c(OC)cc1C=O
active: Potency [18] 19.4 µM
inactive: Potency [1] | Potency [2] | Potency [3] | Potency [4] | Potency [6] | Potency [7] | Potency [8] | Potency [9] | outcome [14]

CCN(CC)C(=O)Cl
inactive: Potency [1] | Potency [2] | Potency [3] | Potency [20] | Potency [4] | Potency [5] | Potency [6] | Potency [7] | Potency [8] | Potency [9] | Potency [10] | Potency [11] | outcome [12] | Potency [13] | outcome [14] | Potency [15] | Potency [16] | Potency [17] | Potency [18] | Potency [19]

O=[N+]([O-])c1c(Cl)c(Cl)cc(Cl)c1Cl
inactive: Potency [2] | Potency [20] | Potency [5] | Potency [6] | Potency [8] | Potency [9] | Potency [11] | outcome [12] | Potency [13] | Potency [15] | Potency [16] | Potency [17] | Potency [19]
active: Potency [7] 43.6 µM | Potency [18] 35.6 µM

O=C(c1ccccc1)C(Cl)Cl
inactive: Potency [1] | Potency [10] | Potency [11] | Potency [13] | outcome [14] | Potency [19]
active: Potency [5] 34.7 µM | Potency [7] 34.7 µM | Potency [8] 34.7 µM | Potency [16] 27.3 µM
